The campaign covered roughly 69,000 compounds. About 8,600 (12%) showed an effect of 50% or more. Only a selection was taken, and strong results are over-represented in it overall.

This assay concerns Plasmodium berghei. Kind of assay: Screen against P. berghei liver stage (PbLuc), transformed with Luciferase, at 10uM. Format: functional, HepG2. The conditions noted are these: tested at 10 uM.
On to `Cc1nc(CN2CCCC(NCCOc3cccc(C#N)c3)C2)no1` (stereo not given), for which the INHIBITION amounted to 0.914%.
For `CC(O)CN1CCN(C(=O)c2cc3ccccc3c(=O)[nH]2)CC1` (stereo not given), the INHIBITION is on record as -3.95%.
On to `Cc1noc([C@H]2C[C@H]3OCC[C@H]3N(C3CCC3)C2)n1`, for which the INHIBITION stood at 92%.
The figure for `CN(C)C(=O)N[C@H]1CN(Cc2ccc3c(c2)OCO3)[C@@H]2CCCO[C@H]12` is 27.2%; for `CCc1cnc2c(c1Nc1ccc(OC)cc1)c(=O)n(C)c(=O)n2C` it is -50.5%; for `c1cncc(-c2ccc3c(c2)CCC32CCN(Cc3nccs3)CC2)c1` it is 57.1%.
The figure for `Fc1cccc(-n2nc(C3CC3)nc2CCn2cnnn2)c1` is 24.8%; for `Cc1ccsc1CNC(=O)N1CCC(Cc2cnn(C)c2)C1` (stereo not given) it is 11.083%; for `COCC1CN(C(=O)COc2ccccc2C)Cc2ncn(C)c21` (stereo not given) it is -9.42%.
Take `CC(O)CN1CCN(C(=O)c2cccn2Cc2ccccc2)CC1` (stereo not given): the INHIBITION came out at -0.113%.
With `CCc1noc(CN(CC(=O)N2CCCCC2)c2cccc(C)c2)n1`, the INHIBITION was found to be 18%.
Take `O=C(CCn1c(C(F)(F)F)cc2cccnc21)NC1CCCC1`: the INHIBITION was found to be 8.72%.
The same measure for `OC[C@@H]1CCCN1c1nccc(-c2c[nH]nc2-c2ccncc2)n1`: -15.2%; for `CNC(=O)N1CCc2cc(C(=O)N(C)C)c(NCC3CC3)nc2CC1`: -25%; for `Cc1cc(F)ccc1S(=O)(=O)N1C[C@@H](C)[C@@](C)(O)C1`: 52.5%.
Take `CN(Cc1ccco1)[C@@H]1CN(CC2CCOCC2)C[C@@H]2CCCO[C@@H]21`: the INHIBITION came out at 38.1%.
For `O=C(NCCCNC(=O)c1ccc(F)cc1F)c1cccc(O)c1`, the INHIBITION came out at -2.61%.
The figure for `COc1cccc(CN2C[C@@H]3COC[C@]3(COc3cccnc3)C2)c1` is 67.2%; for `O=C1COc2cc(C(=O)N3CCCC(n4cccn4)C3)ccc2N1` (stereo not given) it is -24.2%.
The figure for `O=C(c1cnccn1)N1CCc2onc(CN3CCOCC3)c2C1` is 45.5%.
With `CN(C)CCN1CCO[C@@H]2CN(C(=O)c3cccs3)CC[C@@H]2C1`, the INHIBITION was 15.9%.
The same measure for `CN(Cc1cc(C(C)(C)C)n[nH]1)C(=O)c1cn2ccsc2n1`: -11.5%; for `CC(C)c1cc(C(=O)NCC2(C(N)=O)CCOCC2)nn1C(C)(C)C`: 62.4%.
The same measure for `COc1ccc(-c2cnc(NC(C)=O)[nH]2)cc1`: 56%; for `CCOc1cc(-c2cc(=O)n3c(n2)CCCCC3)ccc1O`: -6.09%; for `Cc1cc(CCC(=O)O)nc(C2CCCN2c2ccnc(C)n2)n1` (stereo not given): 50.8%.
Turning to `CC(C)c1ncc2c(n1)CN(Cc1nc(-c3ccccn3)no1)CC2`, the INHIBITION was found to be 28.8%.
The same measure for `OCC1CCCCN1CCCNCc1cc(O)c2cc(F)ccc2n1` (stereo not given): 25.7%.
The same measure for `CC(=O)NCCNC(=O)CN1CCCC(Cn2cncn2)C1` (stereo not given): 29.7%; for `CSCC(=O)NC1CC(=O)N(CCc2ccccc2)C1` (stereo not given): -17.6%.
As for `CCc1nc(C2CCCN2Cc2nnc(C3CC3)o2)no1` (stereo not given), the INHIBITION was -5%.
The same measure for `CCN1CCCC1CNC(=O)c1cc(COc2ccccc2F)[nH]n1` (stereo not given): -11.2%.
Turning to `Cc1ccc(CN2CCC3(CC(C(=O)NCC4CC4)=NO3)C2)cc1C` (stereo not given), the INHIBITION is 31.2%.
As to `O=S(=O)(Cc1cccc(F)c1)Nc1cc(Cl)ccn1`, the INHIBITION worked out at 11.9%.
In the case of `Cc1nnc2n1CCN(C(=O)CN1C(=O)CCCc3ccccc31)C2`, the INHIBITION came to 2.82%.
In the case of `CCn1nc(C)c(NC(=O)CN2CCC(c3ccccc3Cl)C2)c1C` (stereo not given), the INHIBITION turned out to be 48.2%.
The same measure for `O=C(Nc1ccccn1)c1csc(NC2CCCC2)n1`: -32.8%.
With `CNC(=O)c1cc2c(s1)CCN(C(=O)CCC1CCCN(C)C1)C2` (stereo not given), the INHIBITION was 42.6%.
The same measure for `CN1CCOC[C@H]1c1nc(-c2cccc(F)c2)c[nH]1`: 9.51%; for `O=C(NCc1nn(-c2ccccc2)c2c1CCC2)NC1CC1`: 30.2%; for `CCS(=O)(=O)N1CCC2(CCN(Cc3nccs3)CC2)CC1`: 26.5%.
On to `Cc1cc(C(=O)NCc2ccc(N3CCCC(C(N)=O)C3)cc2)on1` (stereo not given), for which the INHIBITION turned out to be 15.3%.
With `Cc1cccc2c(CCNC(=O)NCC[S+](C)[O-])c[nH]c12` (stereo not given), the INHIBITION is 26.4%.
As to `Cc1c(C(C)N)cnn1-c1cccc2ccccc12` (stereo not given), the INHIBITION came to 7.24%.
On to `Cc1noc(C)c1S(=O)(=O)NCC(C)(O)c1ccc2c(c1)OCO2` (stereo not given), for which the INHIBITION is 31.3%.
Regarding `O=C(Nc1ccc(-n2cccn2)cc1)N1C[C@H](O)[C@@H](N2CCOCC2)C1`, the INHIBITION is 44.3%.
`c1ccc2c(c1)CC(Cc1cc(N3CCCC3)cnn1)CO2` (stereo not given): the INHIBITION is listed as 13%.
The figure for `CC1CCN(c2nc3c(cnn3-c3ccccc3)c(=O)[nH]2)CC1` is 89.6%; for `Cc1cc(NCCc2nc(C)c[nH]2)nc(-c2ccccc2O)n1` it is 43.6%.
With `CCn1ccnc1CN1CCN(CCOc2ccc(C#N)cc2)CC1`, the INHIBITION was determined as 52.3%.
As for `Cc1cc(CN2CCN(c3ccnc(-c4ccccc4)n3)CC2)no1`, the INHIBITION is 2.29%.
The figure for `O=C(c1ccc(Cl)o1)N1CCCC1c1nnc2n1CCCCC2` (stereo not given) is 29.8%; for `CCN(CCCNC(=O)c1ccc(C)[nH]c1=O)S(C)(=O)=O` it is 61%; for `CCC(C)N1CCc2nc(N3CCCC3)nc(NC(C)C)c2C1` (stereo not given) it is 2.59%.
The same measure for `CC(C)c1nn(C)c(N(C)C)c1CNC1CCOc2c(F)cccc21` (stereo not given): -12.5%.
